# Assay outcomes from PubChem BioAssay.
# Hits are enriched below; roughly 2% of the tested compounds scored in any of these assays.
# Mcl1-Bid inh = Mcl-1/Bid binding inhibitors, primary screen, biochemical, TR-FRET, 1536-well. AID 1021, 2008. hit rate 0.97% among 220,000. Induced myeloid leukemia cell differentiation protein Mcl-1 (Homo sapiens), Q07820. TR-FRET Mcl-1/Bid-Dy647 peptide binding. inhibition, % at 21.7 µM;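 active means compounds that cut the binding signal by more than half at the single screening dose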;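 further: His-tagged Mcl-1 with europium anti-His antibody binding Bid BH3 peptide; 0% = Mcl-1 plus peptide wells and 100% = peptide-only wells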
# Target sequence (Q07820 whole entry, looked up): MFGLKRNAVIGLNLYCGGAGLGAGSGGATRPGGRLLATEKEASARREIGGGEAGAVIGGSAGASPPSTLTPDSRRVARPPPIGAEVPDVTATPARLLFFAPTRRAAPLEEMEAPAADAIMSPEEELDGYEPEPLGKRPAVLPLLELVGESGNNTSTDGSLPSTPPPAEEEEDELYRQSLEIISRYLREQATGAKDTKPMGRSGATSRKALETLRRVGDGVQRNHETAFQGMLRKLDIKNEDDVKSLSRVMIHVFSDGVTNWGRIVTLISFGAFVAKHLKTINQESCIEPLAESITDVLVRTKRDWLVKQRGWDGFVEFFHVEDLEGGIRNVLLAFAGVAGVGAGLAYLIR
# Mcl-1 Bim block = inhibitors of Bim peptide binding to Mcl-1, primary screen, biochemical, bead-based flow cytometry, multiplex | inhibition, % at 10 µM | hit rate 0.1% among 190,000 | Bim peptide-Mcl-1 binding | AID 1009, 2008 | Induced myeloid leukemia cell differentiation protein Mcl-1 (Homo sapiens), Q07820; in the data active means inhibition above about 40%;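 further: 0% = no compound tracer wells and 100% = peptide blocker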
# Mcl1 Noxa PPI = Mcl-1/Noxa binding inhibitors, primary screen, biochemical, TR-FRET, 1536-well; Induced myeloid leukemia cell differentiation protein Mcl-1 (Homo sapiens), Q07820; TR-FRET Mcl-1/Noxa peptide binding, 2 h; inhibition, % at 21.7 µM; hit rate 1.5% among 220,000; AID 1022, 2008;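 active means compounds that cut the protein-peptide binding signal by more than 50% relative to plate controls in a single-dose test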;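 further: His-tagged Mcl-1 with rhodamine Noxa BH3 peptide and terbium anti-His antibody; 0% = Mcl-1 plus Noxa peptide wells and 100% = peptide-only wells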
# MCL1-BIM inh = inhibitors of MCL1 binding to BIM-BH3, primary screen, biochemical, fluorescence polarization | Induced myeloid leukemia cell differentiation protein Mcl-1 (Homo sapiens), Q07820 | GST-MCL1 / FITC-Bim-BH3 fluorescence polarization | inhibition, % at 10.9 µM | hit rate 0.68% among 320,000;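 active means inhibition above the mean inhibition of all tested compounds plus 3 SD, set per campaign, cut at about 40% in these data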;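 further: 0% = DMSO wells and 100% = unlabeled Bim-BH3 peptide control; higher means more loss of mP so more displacement of Bim peptide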
# Numbers without * were called inactive; x = no result given.
SMILES,Mcl1-Bid inh,Mcl-1 Bim block,Mcl1 Noxa PPI,MCL1-BIM inh
Cc1cc(NC2C3CC4CC(C3)CC2C4)n2nnnc2n1 (stereo unspecified),76*,0,27,2
O=[N+]([O-])c1ccccc1CN1CCN(Cc2ccccn2)CC1,59*,0,34,4
CSc1nc2ccc3nc(NC(=O)c4ccc(Cl)s4)sc3c2s1,66*,1,52*,-1
Cc1ccc(C(=O)NN2CC(O)=C(c3nc(-c4cccc([N+](=O)[O-])c4)cs3)C2=N)cc1,5,4,56*,10
COC(=O)c1c(NC(=O)c2nc3nc(C)cc(C(F)F)n3n2)sc2c1CCC2,39,0,25,-2
Cc1ccc(S(=O)(=O)N(C)C)cc1NC(=O)CSc1nnnn1-c1ccc(O)cc1,-7,x,8,2
COc1ccc(C(=O)Nc2cccc(-c3cc4ccccc4oc3=O)c2)cc1[N+](=O)[O-],87*,-1,56*,10
CCNC(=S)N/N=C/c1cccc(OCc2c(F)cccc2Cl)c1,-25,-5,21,-1
Cc1ccccc1C(=O)Nc1ccc(N2CCCC2)cc1,-56,1,33,7
CCCCC(=O)Nc1cc(Cl)ccc1C(=O)O,-10,-4,8,-3
COc1ccc(C(=O)C(=O)c2ccc(OCCO)cc2)cc1,x,x,x,-5
O=C(Cn1c(=O)n(Cc2ccco2)c(=O)c2c3c(sc21)CCCCC3)Nc1ccccc1,-17,0,41,14
O=[N+]([O-])c1ccccc1/C=C/C=N/n1c(-c2cc(-c3ccccc3)n[nH]2)n[nH]c1=S,-33,x,58*,-23
CCOC(=O)c1c(NC(=O)c2cc(-c3ccc(O)cc3)on2)sc(C(C)=O)c1C,-16,-8,84*,-2
COCc1c(C(=O)N/N=C/c2ccc(C)o2)nnn1-c1nonc1N,x,x,x,3
CCCCC(C(=O)OCC)C(N)Cc1ccc(F)cc1 (stereo unspecified),2,98*,24,14
COc1ccc(CN2CCN(S(=O)(=O)c3ccccc3)CC2)cc1Br,64*,-1,48,7
OCCC1CN(CC2CC2)CCN1Cc1ccc(F)c(F)c1 (stereo unspecified),x,x,x,6
COc1cc(C(=O)OCC(=O)N2CCC(Cc3ccccc3)CC2)cc(OC)c1OC,x,x,x,-26
CCn1c(-c2cccc(Br)c2)n[nH]c1=S,97*,-7,45,-7
COc1ccc(/C=C(\C#N)C(=O)Nc2cccc3ncccc23)cc1OC,-38,x,55*,18
O=C(NCC1CCCO1)c1cccc(S(=O)(=O)NCc2ccccc2)c1 (stereo unspecified),8,-2,-6,0
COc1ccc(-c2csc(NC(=O)CSc3nc(C)nc4sc(C(=O)O)c(C)c34)n2)cc1,36,x,99*,8
COc1ccc(Cc2nnc(SCC(=O)Nc3cc(Cl)ccc3C)[nH]c2=O)cc1,x,x,x,5
CN(C)c1ccc(C(CNC(=O)c2ccc(C#N)cc2)c2c[nH]c3ccccc23)cc1 (stereo unspecified),-6,-1,79*,-3
SMILES,Mcl1-Bid inh,Mcl-1 Bim block,Mcl1 Noxa PPI,MCL1-BIM inh
Cc1cccc2cc(/C=N/NC(=O)c3ccncc3)c(Cl)nc12,-15,x,-3,9
O=C(CSc1nc2scc(-c3ccccc3)c2c(=O)[nH]1)Nc1ccccc1,x,x,x,0
CNc1cnn(-c2ccccc2)c(=O)c1Cl,-12,-2,10,7
C=CCNC(=O)c1c(CS(=O)(=O)c2ccccc2)noc1C(=O)NCc1ccccc1,x,x,x,0
COc1ccc(NC(=O)c2ccccc2N(Cc2ccccc2)S(C)(=O)=O)cc1,-52,0,83*,-11
O=C(Nc1ccccc1)c1cn(CCBr)cn1,x,x,x,6
COc1cccc(NC(=O)C(=O)N/N=C/c2cc(C)n(-c3ccc(Cl)c(Cl)c3)c2C)c1,93*,2,-1,4
Oc1ccc(-c2nc(-c3ccc(O)c(O)c3)cs2)cc1,-2,0,59*,24
CCc1c(C)sc(NC(=O)CC#N)c1C#N,-81,1,62*,13
CCOC(=O)C1=C(C)N(C)C(=O)NC1c1cc2c(cc1[N+](=O)[O-])OCO2 (stereo unspecified),8,1,51*,18
CC(=O)Nc1ccc(S(=O)(=O)N2CCN(C(=O)C3COc4ccccc4O3)CC2)cc1 (stereo unspecified),x,x,x,5
Cc1cc(C)cc(N=Cc2[nH]c3ccc(Br)c(Cl)c3c2O)c1,-15,-5,52*,-111
CCOCCCn1c(=S)[nH]c2cc(C(=O)NC3CCCC(C)C3C)ccc2c1=O (stereo unspecified),x,x,x,4
O=C1C(=O)N(Cc2ccccc2)C(=O)N1CCOc1ccccc1,-37,3,-2,x
CC(C)(C)NC(=O)C(c1ccco1)N(Cc1ccc2c(c1)OCO2)C(=O)c1snc(C(N)=O)c1N (stereo unspecified),x,x,x,0
Cc1nnc(Sc2cc(NCCO)c([N+](=O)[O-])c3nonc23)s1,-89,5,77*,x
CSCCC(NC(=O)c1ccco1)C(=O)N1CCN(c2ccccc2O)CC1 (stereo unspecified),x,x,x,7
COc1cccc2c1c(NC(=O)Nc1ccc(F)cc1F)nn2C,67*,x,5,-5
Cn1c(=O)c(C(=O)COC(=O)c2cc(-c3ccco3)nc3ccccc23)c(N)n(CC2CC2)c1=O,-7,5,95*,44*
CC(=O)c1ccc2noc(-c3ccc(Cl)cc3)c2c1,-34,1,5,2
O=C(Nc1ccc2c(c1)OCO2)c1cc2ncc(Br)cn2n1,-58,3,58*,x
Nc1c(C(=O)NCC2CCCO2)sc2nc3c(c(-c4ccco4)c12)CC/C3=C\c1ccco1 (stereo unspecified),80*,44*,98*,x
COc1ccc(Cc2c(O)nc(SC)n(C(C)=O)c2=O)cc1,-76,67*,8,4
COc1cc(CNc2ccc3[nH]c(=O)[nH]c3c2)cc(Cl)c1OCC(=O)NC(C)(C)C,-14,3,59*,16
CCOC(=O)C1=C(COC(=O)COc2ccc(Br)cc2)NC(=O)NC1C (stereo unspecified),x,x,x,2
SMILES,Mcl1-Bid inh,Mcl-1 Bim block,Mcl1 Noxa PPI,MCL1-BIM inh
Cc1ccc(-c2nnc(N3CC(C)OC(C)C3)c3ccccc23)cc1 (stereo unspecified),91*,-3,3,-1
CCN(CC)CCCN1C=C2C(=O)C(C)(OC(=O)CCC(=O)OC)C(=O)C(Br)=C2C=C1c1ccc(OC)cc1 (stereo unspecified),x,x,x,30
CCC1Sc2ccc(S(=O)(=O)CCC(=O)Nc3cccc(Br)c3)cc2NC1=O (stereo unspecified),x,x,x,8
CCOC(=O)C1(CC)NC(c2ccc(OC)cc2OC)C2C(=O)N(C)C(=O)C21 (stereo unspecified),-4,0,8,6
Cc1ccc(Oc2ccc3c(c2)C(=O)N(c2ccc(S(=O)(=O)Nc4nccs4)cc2)C3=O)cc1,-29,-3,23,13
COc1ccc(CNC(=O)C2CCC(CNc3nc(=S)[nH]c4ccccc34)CC2)cc1 (stereo unspecified),14,0,-19,1
COc1ccc(N/C(=C(/C(Cl)=C(Cl)Cl)[N+](=O)[O-])n2nnc3ccccc32)cc1,91*,0,43,41*
Cc1ccn2c(=O)c(NC(=O)c3ccc(Br)o3)c(C)nc2c1,x,x,x,3
O=S(=O)(/C=C/c1ccccc1)Oc1ccccc1,-8,-1,-8,1
CN(C)c1ccc(C(CNC(=O)c2ccccc2Br)c2c[nH]c3ccccc23)cc1 (stereo unspecified),-55,-4,78*,-5
Cc1nnc(Sc2cc(NCCCO)c([N+](=O)[O-])c3nonc23)s1,-79,-3,79*,x
CC(C)c1ccc(C(N)=S)cc1,-31,0,68*,8
